Data as given in the supplement of paper PMC9135407.
Structures can show the parent of a compound that is named as a salt. Values without a mark were called inactive.

These compounds were tested on primary human hepatic stellate cells (donor 1) (assay: COL1A1 mRNA fold change vs DMSO (normalised to PSMB2); higher = more COL1A1 expression, active = hit call of the paper). Conditions: 48 h.
Method: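 Secondary qRT-PCR screen in primary human HSCs (donor 1), 384-well plates, with compounds dispensed in quadruplicate and incubated for 48 h. Cells-to-CT lysates were used for multiplexed TaqMan qPCR of ACTA2 or COL1A1 with PSMB2 as reference. Fold changes versus DMSO come from a linear model (Ct_gene ~ Ct_PSMB2 + plate + chemical). A hit is defined as COL1A1 and ACTA2 FC <0.5 (FDR <0.05) with PSMB2 between 0.2 and 2.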

SMILES	COL1A1 mRNA fold change
CCCCCCCCCCCCC/C=C/[C@@H](O)[C@H](CO)N(C)C [N,N-Dimethylsphingosine] (3.33333 µM)	0.928
NC[C@@H]1O[C@H](C23CC4CC(CC(C4)C2)C3)Cc2c1ccc(O)c2O (33.3333 µM)	0.136
CC(/C=C/C(=O)NO)=C\[C@@H](C)C(=O)c1ccc(N(C)C)cc1 [Trichostatin A] (3.33333 µM)	0.405 (active)
Cc1ccc(S(=O)(=O)/C=C/C#N)cc1 (33.3333 µM)	0.394
CNCCCC12CCC(c3ccccc31)c1ccccc12 [Maprotiline hydrochloride] (33.3333 µM)	0.0732 (active)
COC(=O)C[C@](O)(CCCC(C)(C)O)C(=O)O[C@@H]1C(OC)=C[C@]23CCCN2CCc2cc4c(cc2[C@H]13)OCO4 [Homoharringtonine] (33.3333 µM)	0.0354 (active)
CNCCC(Oc1ccc(C(F)(F)F)cc1)c1ccccc1 (stereo not given) [Fluoxetine hydrochloride] (33.3333 µM)	0.114 (active)
Clc1ccc(C2(c3ccc(-c4cn[nH]c4)cc3)CCNCC2)cc1 (33.3333 µM)	0.285 (active)
C#CC1(O)CC[C@H]2[C@@H]3CCC4=CC(=O)CC[C@@H]4[C@H]3CC[C@@]21CC (stereo not given in full) [Norgestrel] (21.3333 µM)	1.14
CCC/C=C\C=C/C(=O)N[C@@H](CC(N)=O)C(=O)NC(CC(N)=O)C(=O)N[C@@H](C(=O)N[C@H](CCCN)C(=O)N[C@@H](C(=O)N[C@@H](C(=O)N[C@@H](C(=O)N[C@H](C(=O)N[C@@H](Cc1ccccc1)C(=O)N[C@H](CCCN)C(=O)NC(C(=O)N[C@H](C(=O)NC(C(=O)NCC(=O)N[C@@H](CC(C)C)C(=O)N[C@H](C)C(=O)NC(C(=O)O)C1CCC(O)C(Cl)C1)C1CCC(O)CC1)[C@H](C)O)C1CCC(O)CC1)[C@H](C)O)C1CCC(O)CC1)C1CCC(O)CC1)[C@H](C)O)C1CCC(O)CC1 (stereo not given in full) (33.3333 µM)	1.59
CN1CCC(=C2c3ccccc3C=Cc3ccccc32)CC1 [Cyproheptadine] (33.3333 µM)	0.078 (active)
Cc1[nH]c(/C=C2\C(=O)Nc3ccc(S(=O)(=O)N(C)c4cccc(Cl)c4)cc32)c(C)c1C(=O)N1CCN(C)CC1 (33.3333 µM)	0.254 (active)
CN1CCCN(C(c2ccccc2)c2ccc(Cl)cc2)CC1 (stereo not given) [Homochlorcyclizine dihydrochloride] (33.3333 µM)	0.0131 (active)
NS(=O)(=O)C#Cc1ccccc1 [Pifithrin->m] (33.3333 µM)	0.18
C[C@H]1O[C@@H](O[C@H]2[C@@H](O)C[C@H](O[C@H]3[C@@H](O)C[C@H](O[C@H]4CC[C@@]5(C)[C@H](CC[C@@H]6[C@@H]5C[C@@H](O)[C@]5(C)[C@@H](C7=CC(=O)OC7)CC[C@]65O)C4)O[C@@H]3C)O[C@@H]2C)C[C@H](O)[C@@H]1O [Digoxin] (33.3333 µM)	0.0679 (active)
CCCSc1ccc2[nH]c(NC(=O)OC)nc2c1 [Albendazole] (33.3333 µM)	0.881
CCOC(=O)C1=C(COCCN)NC(C)=C(C(=O)OC)C1c1ccccc1Cl (stereo not given) (33.3333 µM)	0.437 (active)
C[C@@H](Oc1cc(-c2cnn(C3CCNCC3)c2)cnc1N)c1c(Cl)ccc(F)c1Cl (11.1 µM)	0.235 (active)
CCCCCCCCc1ccc(CCC(N)(CO)CO)cc1 [Fingolimod (FTY720) HCl] (11.1 µM)	0.392
O=C(c1ccc(/C=C/c2n[nH]c3ccccc23)cc1)N1CCNCC1 (33.3333 µM)	0.0707

SMILES	COL1A1 mRNA fold change
CC(C)(C)c1cc(NC(=O)Nc2ccc(-c3cn4c(n3)sc3cc(OCCN5CCOCC5)ccc34)cc2)no1 [Quizartinib  (AC220)] (11.1 µM)	1.01
CC(C)c1cc(-c2n[nH]c(=O)n2-c2ccc3c(ccn3C)c2)c(O)cc1O [Ganetespib (STA-9090)] (33.3333 µM)	1.04
CCNC(=O)c1noc(-c2cc(C(C)C)c(O)cc2O)c1-c1ccc(CN2CCOCC2)cc1 (11.1 µM)	1.09
CC[C@@H]1C(=O)N(C)c2cnc(Nc3ccc(C(=O)NC4CCN(C)CC4)cc3OC)nc2N1C1CCCC1 (33.3333 µM)	0.0466
CN1CCC(Nc2ncc3ncnc(Nc4ccc(F)c(Cl)c4)c3n2)CC1 [BIBX 1382 dihydrochloride] (33.3333 µM)	0.00366
Cc1nc(Nc2ncc(C(=O)Nc3c(C)cccc3Cl)s2)cc(N2CCN(CCO)CC2)n1 (33.3333 µM)	0.446 (active)
Cc1cnc(-c2cnc(NCCNc3ccc(C#N)cn3)nc2-c2ccc(Cl)cc2Cl)[nH]1 (33.3333 µM)	1.04
Nc1ccc(C(=O)Nc2cccc(-c3nc(N4CCOCC4)c4oc5ncccc5c4n3)c2)cn1 (6.66667 µM)	1.15
CC1(C)CC(=O)c2c(C(F)(F)F)nn(-c3ccc(C(N)=O)c(N[C@H]4CC[C@H](OC(=O)CN)CC4)c3)c2C1 (33.3333 µM)	0.807
Clc1ccccc1CNCC1CCC(CNCc2ccccc2Cl)CC1 (stereo not given) (33.3333 µM)	0.055
COC(=O)N[C@H](C(=O)N1CCC[C@H]1c1ncc(-c2ccc(-c3ccc(-c4cnc([C@@H]5CCCN5C(=O)[C@@H](NC(=O)OC)C(C)C)[nH]4)cc3)cc2)[nH]1)C(C)C (33.3333 µM)	0.0176
CS(=O)(=O)CCNCc1ccc(-c2ccc3ncnc(Nc4ccc(OCc5cccc(F)c5)c(Cl)c4)c3c2)o1 (6.66667 µM)	1.41
[O-][S+](c1ccccc1)c1ccc2nnnn2n1 (stereo not given) (33.3333 µM)	0.0868
CC(C)c1ccc(C(=O)c2cccs2)c(SCCCCCCCCN(C)C)n1 (33.3333 µM)	0.429
CNc1nccc(-c2cccnc2Oc2cc(C(=O)Nc3cccc(C(F)(F)F)c3)ccc2C)n1 (33.3333 µM)	0.618
O=C1Nc2ccccc2/C1=C1/Nc2ccccc2C1=O [Indirubin] (63.5333 µM)	0.897
CNCc1ccc(-c2[nH]c3cc(F)cc4c3c2CCNC4=O)cc1 (33.3333 µM)	0.83
NC(N)=NC(=O)c1nc(Cl)c(N2CCCCCC2)nc1N [5-(N,N-hexamethylene)amiloride] (33.3333 µM)	0.0273 (active)
CC[C@]1(O)C[C@@H]2CN(CCc3c([nH]c4ccccc34)[C@@](C(=O)OC)(c3cc4c(cc3OC)N(C)[C@H]3[C@@](O)(C(=O)OC)[C@H](OC(C)=O)[C@]5(CC)C=CCN6CC[C@]43[C@@H]65)C2)C1 [Vinblastine sulfate] (33.3333 µM)	0.513
O=C(Nc1ncc(SCCN2CCCC2)s1)[C@]1(c2ccc(S(=O)(=O)C3CC3)cc2)C[C@H]1C1CCCCC1 (11.1 µM)	0.0203 (active)
